We go through 37 molecules from PubChem BioAssay (NCI).

The panel holds about 83,000 compounds, 20% with a hit somewhere; the sample as a whole holds those more often.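 Percent growth is the endpoint: 0 to 100 indicates growth inhibition (40 means 60% inhibition), 0 means no net growth, and negative values indicate cell death.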 Calls of active or inactive are those of the source. Rule for the calls: active = growth percent below 10; inactive = the rest.

In the assay the test system is A498 renal. Kind of assay: NCI-60 one-dose screen, 48 h (100 = growth as untreated, 0 = no growth, -100 = all killed). To be noted: 10 µM unless noted.
As to `CC(C)CNc1nc(N=[N+]=[N-])nc(NCC(C)C)n1`, the growth is 35.5% [100 µM] (inactive).

On to `CCCCCCCSc1ncnc2[nH]ncc12`, for which the growth is 88.7% (inactive).

In the case of `COC(=O)[C@H](Cc1cn(C)cn1)NC(=O)[C@H](Cc1ccccc1)NC(=O)Nc1cc(C(F)(F)F)cc(C(F)(F)F)c1`, the growth is -90.6% [100 µM] (active).

Turning to `CC[N+](CCCCCCCCCC[N+](CC)(c1ccccn1)c1ccccn1)(c1ccccn1)c1ccccn1`, the growth is -2.28% (active).

As for `CCCCCCC(CC#N)(CCC)CCCC` (configuration not stated), the growth is 100% (inactive).

Consider `O=C1NC(=O)/C(=C\c2ccco2)S1`, for which the growth is 75.8% (inactive).

Regarding `Cc1sc2nc3c4ccccc4c(NCCCN(C)C)nn3c(=O)c2c1C`, the growth was 51.8% (inactive).

Regarding `COc1ccc([N+](=O)[O-])c(S(=O)(=O)c2ccc(Cl)cc2)n1`, the growth was 110% (inactive).

On to `COc1ccc(NC(=O)c2ccccc2-c2ccccc2)c(C(N)=O)c1`, for which the growth is 30.8% (inactive).

As to `CCCCCc1c(C)[nH]c(/C=C2\N=C(c3ccc[nH]3)C=C2Oc2ccccc2)c1C`, the growth is -75.3% [100 µM] (active).

For `COc1ccc(NC(=O)[C@@H]2C[C@H]2c2ccccc2)c(C(N)=O)c1`, the growth is 98.1% (inactive).

Take `COc1cc(-c2n[nH]nc2-c2ccccn2)cc(OC)c1OC`: the growth was 118% (inactive).

On to `O=C1C(=O)/C(=C/c2ccccc2)CCCCCC/C1=C/c1ccccc1`, for which the growth is 78.6% (inactive).

As to `O=C(Nc1ccc(Cl)cc1)Nc1nc2ccc(OC(F)(F)F)cc2o1`, the growth was 119% (inactive).

On to `COc1ccc(N2CCN(CC(=O)N3CCN(c4nnc(-c5ccccc5)c(-c5ccccc5)n4)CC3)CC2)cc1`, for which the growth was 44.1% (inactive).

`CCCCCCCCCCCCCCCCNC(=O)Nc1ccc2ccccc2c1`: the growth is 104% (inactive).

Regarding `FCc1ncc(-c2ccc(C(F)(F)F)cc2)c(NC2CCCCCC2)n1`, the growth was -19.4% [100 µM] (active).

Consider `O=Cc1ncc(-c2ccc(C(F)(F)F)cc2)c(NC2CCCCCC2)n1`, for which the growth was -73.1% [100 µM] (active).

As to `CSc1nc(-c2ccc(O)cc2O)c2c(=O)[nH]c(Nc3ccc(S(=O)(=O)Nc4nc(C)cc(C)n4)cc3)nc2n1`, the growth is 113% (inactive).

As for `CC(C)OP(=O)(OC(C)C)c1ncc(-c2ccc(C(F)(F)F)cc2)c(NC2CCCCCC2)n1`, the growth was -94% [33.3 µM] (active).

Regarding `NS(=O)(=O)c1ccc(-n2nc(-c3ccc(Br)cc3)ccc2=O)cc1`, the growth was 40.6% [100 µM] (inactive).

`CC1CC=CCC1C1OCC(C)(C)CO1` (configuration not stated): the growth is 103% (inactive).

Consider `N[C@H](CS)C(=O)O`, for which the growth was 117% (inactive).

On to `CCCCCc1c(C)[nH]c(/C=C2\N=C(c3ccc[nH]3)C=C2Oc2ccc(Cl)cc2)c1C`, for which the growth is -49% [100 µM] (active).

`[N-]=[N+]=NCc1ncc(-c2ccc(C(F)(F)F)cc2)c(NC2CCCCCC2)n1`: the growth is 82.5% [50 µM] (inactive).

In the case of `COc1ccc(-c2nnc3c4[nH]cnc4ncn23)c(OC)c1`, the growth was 80.4% (inactive).

For `C1CCC(C(CC2CCCCN2)C2CCCCC2)CC1` (configuration not stated), the growth is 51.1% (inactive).

`CCOC(=O)c1sc(NC(=O)COc2cccc(/C=C3\Cc4ccc(Cl)cc4C3=O)c2)nc1C`: the growth was 133% (inactive).

`CCCCCCCC[Si](OCC)(OCC)OCC`: the growth is 105% (inactive).

On to `CCOc1cc(CCNS(=O)(=O)c2ccc(C)cc2)c(C(C)=O)cc1OCC`, for which the growth is 62.1% [100 µM] (inactive).

`CC(=O)c1ccc(NS(=O)(=O)c2ccc([N+](=O)[O-])cc2)cc1`: the growth was 90.5% (inactive).

Regarding `COC(=O)[C@H](CCCCNC(=O)OCc1ccccc1)NC(=O)[C@@H](NC(=O)Nc1cc(C(F)(F)F)cc(C(F)(F)F)c1)C(C)C`, the growth was -5.02% [100 µM] (active).

As for `O=C(/C=C/c1c(-c2ccccc2)[nH]c2ccccc12)S(=O)(=O)c1ccccc1`, the growth was 53.8% (inactive).

With `CCOC(=O)C(C(=O)OCC)C1CCCCC1`, the growth is 107% (inactive).

As to `CNc1nc(NC2CCCC2)nc(Sc2ccc(OC)cc2)n1`, the growth is 10.1% [100 µM] (inactive).

In the case of `O=c1sc2ncnc3ncn1c32`, the growth was 101% (inactive).

`Cc1nn2c(/C=C3/C(=O)Nc4cc(Cl)ccc43)c(-c3ccccc3)nc2s1`: the growth is 80.2% (inactive).
